Values without a mark were called inactive. How the calls were made is not given here.
Tested on: Aerobactin synthetase IucA (Klebsiella pneumoniae hvKP1)
Test: IucA enzyme inhibition, primary screen, biochemical, Spectrum library (AID 1346200);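 further: 100% = wells without compound and 0% = wells lacking enzyme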
Details: malachite green pyrophosphate, A620, at 8 µM, active compounds read low

Row | SMILES | activity remaining [%]
1 | N=c1ccn2c(n1)O[C@@H]1[C@@H](O)[C@H](CO)O[C@@H]12 | 97.5
2 | CN(C(=O)CN(CCO)CC(=O)N(C)C(C)(C)Cc1ccccc1)C(C)(C)Cc1ccccc1 | 101
3 | C[C@H]1[C@H](C)CC[C@]2(C(=O)O)CC[C@]3(C)C(=CCC4[C@@]5(C)C[C@@H](O)[C@H](O)[C@@](C)(CO)C5[C@H](O)C[C@]43C)[C@H]12 (some centres not stated) | 110
4 | CC(=O)OCC(=O)[C@@]1(O)CCC2C3CCC4=CC(=O)C=CC4(C)C3[C@@H](O)C[C@@]21C (some centres not stated) | 81.1
5 | CNS(=O)(=O)Cc1ccc2[nH]cc(CCN(C)C)c2c1 | 115
6 | CC(=O)O[C@]1(C(C)=O)CCC2C3C=C(C)C4=CC(=O)CCC4(C)C3CCC21C (some centres not stated) | 98
7 | CCCCOC(=O)c1ccc(N)cc1 | 85.9
8 | COc1cc2cc3c4cc(OC)c(OC)cc4cc[n+]3c(C)c2cc1OC | 95.4
9 | CC(=O)OC1CCC2(C)C(=CC=C3C2CCC2(C)C3CCC2C(C)/C=C/C(C)C(C)C)C1(C)C (configuration not stated) | 125
10 | CC(C)C(C)/C=C/C(C)C1CCC2C3=CC=C4CC(O)CCC4(C)C3CCC21C (configuration not stated) | 111
11 | CC(C)CCCC(C)[C@H]1CCC2C3CC[C@H]4CC(=O)CC[C@]4(C)C3CC[C@@]21C (some centres not stated) | 102
12 | COc1ccc(-c2cc(=O)c3c(O)c(OC)c(O[C@H]4O[C@H](CO[C@@H]5O[C@@H](C)[C@H](O)[C@@H](O)[C@H]5O)[C@@H](O)[C@H](O)[C@H]4O)cc3o2)cc1 | 109
13 | NS(=O)(=O)c1cc2c(cc1C(F)(F)F)NCNS2(=O)=O | 107
14 | O=c1[nH]cnc2c1ncn2C1O[C@H](CO)[C@@H](O)[C@H]1O (some centres not stated) | 112
15 | CO[C@H]1C[C@H](O[C@H]2[C@H](C)[C@@H](OC3O[C@H](C)C[C@H](N(C)C)[C@H]3O)[C@@H](C)C[C@]3(CO3)C(=O)[C@H](C)[C@@H](O)[C@@H](C)[C@@H](C)OC(=O)[C@@H]2C)O[C@@H](C)[C@@H]1O (some centres not stated) | 107
16 | CC(=O)S[C@@H]1CC2=CC(=O)CC[C@]2(C)[C@H]2CC[C@@]3(C)[C@@H](CC[C@@]34CCC(=O)O4)C12 (some centres not stated) | 106
17 | COc1ccc2oc3ccccc3c(=O)c2c1 | 106
18 | C[C@@H]1CC[C@H]2[C@@H](C)C(O)O[C@@H]3OC4(C)CC[C@@H]1[C@]32OO4 (some centres not stated) | 106
19 | CN[C@H]1C[C@@H](N)[C@H](O)[C@@H](O[C@@H]2O[C@H](CO)[C@@H]3OC4(O[C@@H]3[C@@H]2O)O[C@H](C(N)CO)[C@H](O)[C@H](O)[C@H]4O)[C@@H]1O (some centres not stated) | 122
20 | CC(C)c1ccc2c(c1)CCC1[C@](C)(CN)CCC[C@]21C (some centres not stated) | 111
21 | CC1=C(C(=O)O)N2C(=O)[C@@H](NC(=O)[C@H](N)C3=CCC=CC3)C2SC1 (some centres not stated) | 103
22 | CC(=O)O[C@H]1CC[C@]2(C)C3CC[C@@]4(C)C(CC5O[C@@]6(CCC(C)CO6)[C@@H](C)C54)C3CC[C@@H]2C1 (some centres not stated) | 84.2
23 | C[C@H](CC(=O)C1OC1(C)C)[C@H]1C(=O)C[C@@]2(C)C3=CCC4C(C)(C)[C@@H](O[C@@H]5OC[C@@H](O)[C@H](O)[C@H]5O)CC[C@@]45C[C@@]35[C@@H](O)C[C@]12C (some centres not stated) | 91.8
24 | O=C1NS(=O)(=O)c2ccccc21 | 102
25 | NS(=O)(=O)c1cc2c(cc1Cl)NC(C(Cl)Cl)NS2(=O)=O (configuration not stated) | 108
26 | Cc1nc(N)cc(C[n+]2csc(CCO)c2C)n1 | 83.3
27 | O=C(O)C1(O)C[C@@H](O)C(O)[C@H](O)C1 (some centres not stated) | 89.8

From PubChem BioAssay
